Laboratory results from PubChem BioAssay.
Activity calls are given as the source filed them.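 Rule for the calls, unless noted: active = fluorescence slope after compound addition differing from the mean of all screened samples at 99.7% confidence, in either direction; inactive = the rest.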

Columns and labels:
[1] = inhibitors of TNFa-induced NFkB p65 translocation, primary screen, imaging, HUVEC, MLSMR starter and 10KST1 sets (AID 438;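 active = inhibition above 20% together with a positive visual image hit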;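 note: compound added about 3h40 before a 20 min TNFalpha stimulation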;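 for inhibition: signal is the nuclear over cytoplasmic p65 intensity ratio per well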); conditions: HUVEC TNFa-induced p65 nuclear translocation; cell count: measured here: nuclei count (cytotoxicity indicator), at 2.08 µM; inhibition: at 2 µM, stronger effect = higher value, 0% TNFa-plus-vehicle, 100% no-TNFa wells
[2] = reduction of polyQ htt aggregates in cells – imaging, exon1htt(103Q)mCFP cells, high-content imaging, primary screen (AID 483;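 active = visual image review flags a hit and inhibition of aggregation exceeds 20%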;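 note: compound exposure lasted 3 days before fixation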;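 for nuclei count: percent of the per-plate median nuclei count of sample wells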); conditions: exon1htt(103Q)mCFP cell line, aggregate imaging, at 2 µM; inhibition of aggregation: stronger effect = higher value; nuclei count: measured here: cell count, toxicity
[3] = endothelial E-selectin expression blockers – imaging, HUVEC, immunofluorescence, MLSMR starter and 10KST1 sets, primary screen (AID 487;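 active = visually confirmed hit in the image check and inhibition above 20%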;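 for inhibition: signal is fraction of cell area covered by stained E-selectin grains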;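 for nuclei count: 100% = median nuclei count of all wells on the same plate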); conditions: HUVEC TNFalpha-induced E-selectin immunofluorescence imaging, at 2 µM; inhibition: stronger effect = higher value; nuclei count: measured here: cell number, toxicity
[4] = target: Voltage-gated potassium channel subunit beta-2 (Rattus norvegicus) (UniProt P62483); experiment: inhibitors of rat Kvbeta2 reductase activity – biochemical, NADPH fluorescence, primary screen (AID 622;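 active = fluorescence slope higher than the sample average by over 3 SD, cut at about -0.22 in these data, passing the limit was not always enough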;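 note: slope of raw intensity against log time taken from 70 to 1610 s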); conditions: recombinant KvBeta, 4-cyanobenzaldehyde reduction, at 10 µM, stronger effect = higher value
[5] = target: Voltage-gated potassium channel subunit beta-2 (Rattus norvegicus) (UniProt P62483); experiment: enhancers of rat Kvbeta2 NADPH turnover – biochemical, NADPH fluorescence, primary screen (AID 623;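 active = NADPH fluorescence slope more negative than the mean of all samples by about 3 SD, 99.7% confidence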;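 note: fluorescence intensity change per second fitted from 20 to 320 s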); conditions: Recombinant KvBeta, NADPH fluorescence decrease slope, 10 min; at 10 µM; stronger effect = lower value
[6] = target: Alpha-2C adrenergic receptor (Homo sapiens) (UniProt P18825); experiment: compounds altering alpha2C-coupled GIRK flux – cell-based, HEK293 alpha2C/GIRK1/2, thallium flux, primary screen (AID 624); conditions: thallium flux BTC fluorescence, at 10 µM, actives lie on both sides;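 note: slope of fluorescence ratio to pre-addition baseline per second over 15 to 24 s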
[7] = blockers of RIG-like receptor reporter activation – cell-based, Sendai virus stimulus, luciferase, 10K MLSCN set, TLR/RLR signaling modifier project, primary screen (AID 602276;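 active = inhibition at or above 50% at 10 µM; inactive = inhibition below 50%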;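 note: firefly luciferase from ISG56 promoter only with Renilla not read in this screen; 0% = Sendai virus plus DMSO and 100% = medium plus DMSO without virus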); conditions: HEK293 RL24 IRF3 luciferase reporter, at 10 µM, stronger effect = higher value
[8] = TLR3 IRF3 reporter activation blockers – cell-based, poly I:C stimulus, luciferase, 10K MLSCN set, primary screen (AID 602277;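 active = inhibition of the reporter signal at or above 50%; inactive = inhibition below 50%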); conditions: HEK293-TLR3 RL24 IRF3 luciferase reporter, at 10 µM, stronger effect = higher value

Alpha-2C adrenergic receptor (Homo sapiens), sequence (P18825 whole entry, looked up): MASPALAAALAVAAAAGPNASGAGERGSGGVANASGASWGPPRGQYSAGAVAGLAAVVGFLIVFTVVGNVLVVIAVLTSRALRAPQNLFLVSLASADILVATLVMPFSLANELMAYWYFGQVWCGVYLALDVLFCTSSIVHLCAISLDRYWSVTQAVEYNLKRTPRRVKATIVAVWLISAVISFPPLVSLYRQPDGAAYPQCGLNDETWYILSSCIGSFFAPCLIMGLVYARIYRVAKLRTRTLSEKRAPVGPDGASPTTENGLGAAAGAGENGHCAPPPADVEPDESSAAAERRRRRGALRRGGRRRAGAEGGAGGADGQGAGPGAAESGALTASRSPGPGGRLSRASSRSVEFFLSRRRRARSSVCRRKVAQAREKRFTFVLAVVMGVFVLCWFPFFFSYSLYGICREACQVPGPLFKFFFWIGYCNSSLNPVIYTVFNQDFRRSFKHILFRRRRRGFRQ
Voltage-gated potassium channel subunit beta-2 (Rattus norvegicus), sequence (P62483 whole entry, looked up): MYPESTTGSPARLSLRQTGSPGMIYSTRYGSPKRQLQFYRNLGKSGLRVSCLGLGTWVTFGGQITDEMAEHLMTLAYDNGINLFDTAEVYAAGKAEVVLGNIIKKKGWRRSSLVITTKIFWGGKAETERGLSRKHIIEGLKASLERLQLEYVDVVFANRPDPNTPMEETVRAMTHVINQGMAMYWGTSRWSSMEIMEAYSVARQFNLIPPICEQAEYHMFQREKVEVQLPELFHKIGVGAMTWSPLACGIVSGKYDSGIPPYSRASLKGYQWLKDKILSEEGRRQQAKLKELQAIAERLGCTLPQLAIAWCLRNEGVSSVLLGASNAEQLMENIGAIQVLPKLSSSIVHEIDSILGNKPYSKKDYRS

SMILES	cell count [1]	inhibition [1]	inhibition of aggregation [2]	nuclei count [2]	inhibition [3]	nuclei count [3]	fluorescence slope [4]	NADPH fluorescence slope [5]	slope [6]	inhibition [7]	inhibition [8]
CCN(CC)C(=O)C1=C(C)Nc2nnnn2C1c1cccnc1 (stereo unspecified)	346	9.3% (inactive)	11.2% (inactive)	102%	-55.9% (inactive)	109%	-0.567 (inactive)	1.1e-05 (inactive)	0.0059 (inactive)	11.8% (inactive)	16.8% (inactive)
Cc1cc(=O)[nH]c(SCc2nc3ncccn3c2Br)n1	636	-2.4% (inactive)	-10.4% (inactive)	76.5%	-32.2% (inactive)	107%	-0.27 (inactive)	-6.4e-06 (inactive)	0.00645 (inactive)	8.84% (inactive)	23.4% (inactive)
CCCC(=O)Nc1cc(C)c(NC(=O)c2ccccn2)cn1	418	13.7% (inactive)	19.4% (inactive)	89.7%	-10.2% (inactive)	110%	-0.606 (inactive)	-5.2e-05 (inactive)	0.007 (inactive)	4.7% (inactive)	11.8% (inactive)
CCCS(=O)(=O)N1CCCC(C(=O)NC2CCCC(C)C2C)C1 (stereo unspecified)	357	-0.5% (inactive)	7.4% (inactive)	92.6%	-13.1% (inactive)	105%	-0.551 (inactive)	2.2e-05 (inactive)	0.00599 (inactive)	9.58% (inactive)	-2.45% (inactive)
CCOc1ccccc1NC(=O)CSc1nnc2c(CC)c(C)nc(N)n12	340	-6.8% (inactive)	1.5% (inactive)	99.1%	9.7% (inactive)	92.7%	-0.305 (inactive)	-4e-05 (inactive)	0.00576 (inactive)	-6.38% (inactive)	98.4% (active)
COc1ccccc1NC(=O)c1oc2ccccc2c1NC(=O)c1cc(OC)c(OC)c(OC)c1	582	-7.6% (inactive)	-17.1% (inactive)	85.7%	25.8% (inactive)	60.4%	-0.36 (inactive)	-9.5e-06 (inactive)	0.00886 (inactive)	36% (inactive)	65.9% (active)
Cc1ccc2oc(=O)c3cnn(CC(=O)NCCC(C)C)c3c2c1	618	-3.9% (inactive)	-7.6% (inactive)	124%	-31.4% (inactive)	104%	-0.602 (inactive)	-2.9e-05 (inactive)	0.0065 (inactive)	7.61% (inactive)	18.2% (inactive)
CCCS(=O)(=O)N1CCC(C(=O)NCCN2CCCC2)CC1	201	-6.8% (inactive)	12.3% (inactive)	104%	30.3% (inactive)	70.1%	-0.405 (inactive)	-3.3e-05 (inactive)	0.00665 (inactive)	13.8% (inactive)	19.2% (inactive)
CCOC(=O)CSc1nnc(-c2ccc(Cl)cc2Cl)o1	376	1.9% (inactive)	-9.2% (inactive)	93.8%	-57.5% (inactive)	116%	-0.405 (inactive)	-2.6e-05 (inactive)	0.00557 (inactive)	4.99% (inactive)	2.18% (inactive)
C/C=C/CSc1nc2c(c(=O)[nH]c(=O)n2C)n1Cc1ccc(C)cc1	693	-6.9% (inactive)	-5% (inactive)	116%	-43.7% (inactive)	112%	-0.542 (inactive)	-3.9e-05 (inactive)	0.0074 (inactive)	-3.97% (inactive)	18.2% (inactive)
CCOC(=O)C1(C)NC(c2ccc(OC)c(OC)c2)C2C(=O)N(CC)C(=O)C21 (stereo unspecified)	369	-8.4% (inactive)	29.1% (inactive)	105%	-211% (inactive)	182%	-0.598 (inactive)	-9.8e-06 (inactive)	0.00547 (inactive)	1.25% (inactive)	14.3% (inactive)
CCN1C(=O)c2cccc3c(NC(=O)c4ccc5c(c4)OCCO5)ccc1c23	563	0.5% (inactive)	4.6% (inactive)	87.1%	18% (inactive)	90.9%	-0.48 (inactive)	-5.7e-06 (inactive)	-0.00194 (inactive)	7.48% (inactive)	17% (inactive)
COc1cccc(-c2nnn(CC(=O)O)n2)c1	472	-5.1% (inactive)	-19.3% (inactive)	90.3%	-118% (inactive)	233%	-0.468 (inactive)	2.6e-06 (inactive)	0.00693 (inactive)	6.2% (inactive)	43.8% (inactive)
COc1cccc(-c2nnc(NC(=O)c3ccccc3Br)o2)c1	718	-6.9% (inactive)	-5.7% (inactive)	110%	-17.4% (inactive)	117%	-0.421 (inactive)	-3.3e-05 (inactive)	0.00691 (inactive)	4.13% (inactive)	17.2% (inactive)
CCCSc1nc2c(cnn2-c2ccc(C)cc2)c(=O)[nH]1	671	-5.8% (inactive)	-5.9% (inactive)	115%	-17.4% (inactive)	113%	-0.545 (inactive)	-5.2e-06 (inactive)	0.0075 (inactive)	-9.65% (inactive)	10.6% (inactive)
O=C(Nc1nnc(N2CCCCCC2)s1)c1cc(-c2ccc(Br)cc2)on1	890	1.2% (inactive)	5.2% (inactive)	85.6%	-76.6% (inactive)	120%	-0.612 (inactive)	-2.8e-06 (inactive)	0.00651 (inactive)	5.43% (inactive)	23.2% (inactive)
Cc1ccc(C(C(=O)NC(C)(C)C)N(C(=O)c2csnn2)c2cccc(F)c2)o1 (stereo unspecified)	357	4.3% (inactive)	7.8% (inactive)	93.7%	-33.5% (inactive)	81.8%	-0.492 (inactive)	8.2e-06 (inactive)	0.00622 (inactive)	8.19% (inactive)	20.7% (inactive)
COc1cccc(NC(=O)N[C@@H](Cc2ccccc2)C(=O)O)c1	565	-9.8% (inactive)	-6.9% (inactive)	103%	-37% (inactive)	100%	-0.591 (inactive)	-3.6e-05 (inactive)	0.00635 (inactive)	6.12% (inactive)	15.1% (inactive)
CCOC(=O)c1ccc(NS(=O)(=O)c2ccc3c(c2)CCCN3C(C)=O)cc1	684	0.7% (inactive)	9.2% (inactive)	99%	-93.7% (inactive)	125%	-0.543 (inactive)	8.9e-06 (inactive)	0.00506 (inactive)	1.89% (inactive)	6.65% (inactive)
Cc1cc(C(F)(F)F)nn1Cc1ccc(C(=O)NCc2ccco2)o1	597	-2.1% (inactive)	2% (inactive)	106%	-36% (inactive)	108%	-0.568 (inactive)	-2.7e-05 (inactive)	0.00427 (inactive)	-1.39% (inactive)	-36.9% (inactive)
COc1ccc(C(CC(=O)O)NC(=O)c2ccccc2)cc1OC (stereo unspecified)	317	-1.6% (inactive)	-6.3% (inactive)	116%	-9% (inactive)	106%	-0.311 (inactive)	1e-05 (inactive)	0.00391 (inactive)	9.8% (inactive)	28.8% (inactive)
COc1ccc2nc(N3CCC(C)CC3)c(C#N)cc2c1	380	7.3% (inactive)	-10.6% (inactive)	108%	-59.3% (inactive)	66.6%	-0.587 (inactive)	-9e-06 (inactive)	0.00372 (inactive)	-48.2% (inactive)	-170% (inactive)
C(=N/n1c2ccccc2c2ccccc21)/c1ccco1	360	-2% (inactive)	-20.7% (inactive)	102%	2.6% (inactive)	109%	-0.417 (inactive)	-0.000138 (inactive)	0.00632 (inactive)	12% (inactive)	29.6% (inactive)
CCNC(=O)CC1C(=O)N(c2ccccc2)C(=O)N1CCC(C)C (stereo unspecified)	339	2.8% (inactive)	3.6% (inactive)	104%	-62.6% (inactive)	97.9%	-0.512 (inactive)	-3.8e-05 (inactive)	0.00552 (inactive)	8.08% (inactive)	31.4% (inactive)
O=C(OCC(=O)N1CCCCCC1)c1cccs1	295	7.1% (inactive)	3.3% (inactive)	103%	4.3% (inactive)	107%	-0.53 (inactive)	-5.7e-05 (inactive)	0.00485 (inactive)	-20.1% (inactive)	-75.3% (inactive)
Cn1c(C(=O)N2CCN(C(=O)c3ccco3)CC2)cc2c(=O)n3ccccc3nc21	323	-3.3% (inactive)	-13.8% (inactive)	111%	-116% (inactive)	118%	-0.00798 (active)	7.5e-06 (inactive)	0.00582 (inactive)	10.9% (inactive)	18% (inactive)
